Screening results deposited in PubChem by National Center for Advancing Translational Sciences (NCATS).
NPC1 prom act: activators of NPC1 promoter. Huh7 NPC1 promoter luciferase reporter, 24 h. 2.4% of 320,000 active. AID 485313. Potency, µM (titrated, usually from 9.22 µM), inactives show top-dose activation, actives largely listed as activators; further: % of control where 0% means no effect; nearly all actives have a fitted effect of over 60% in size
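In 1536-well qHTS, Huh7 cells harboring an NPC1 promoter–luciferase construct received compound for 24 h; activation was quantified by luminescence following luciferase reagent addition.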
Rab9 prom act: Rab9 promoter activation; Huh7 Rab9 promoter-luciferase reporter, luminescence, 24 h; Potency, µM (series often up to 9.22 µM), for the others: top-dose activation, negative = inhibition, usual class: activators; 2.8% of 320,000 active; AID 485297; further: % of control where 0% means no effect; nearly all actives have a fitted effect of over 60% in size
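Promoter activation is measured as luciferase luminescence in Huh7 cells stably transfected with a Rab9 promoter–luciferase construct, following 24 h compound exposure at 37 °C and 10 min reagent incubation at ambient temperature.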
FLuc counter: counter-screen for miR-21 project: firefly luciferase inhibitors or activators; purified FLuc, Km substrates, luminescence inhibition; Potency, µM (highest dose often 57.5 µM), without a hit: at the highest dose activity change, negative = inhibition, actives largely listed as inhibitors; 6.9% of 360,000 active; AID 588342;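 further: plate controls were vehicle for no effect and reference inhibitor for full effect; nearly all actives have a fitted effect of over 55% in size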
Target sequence (P08659 whole entry, looked up): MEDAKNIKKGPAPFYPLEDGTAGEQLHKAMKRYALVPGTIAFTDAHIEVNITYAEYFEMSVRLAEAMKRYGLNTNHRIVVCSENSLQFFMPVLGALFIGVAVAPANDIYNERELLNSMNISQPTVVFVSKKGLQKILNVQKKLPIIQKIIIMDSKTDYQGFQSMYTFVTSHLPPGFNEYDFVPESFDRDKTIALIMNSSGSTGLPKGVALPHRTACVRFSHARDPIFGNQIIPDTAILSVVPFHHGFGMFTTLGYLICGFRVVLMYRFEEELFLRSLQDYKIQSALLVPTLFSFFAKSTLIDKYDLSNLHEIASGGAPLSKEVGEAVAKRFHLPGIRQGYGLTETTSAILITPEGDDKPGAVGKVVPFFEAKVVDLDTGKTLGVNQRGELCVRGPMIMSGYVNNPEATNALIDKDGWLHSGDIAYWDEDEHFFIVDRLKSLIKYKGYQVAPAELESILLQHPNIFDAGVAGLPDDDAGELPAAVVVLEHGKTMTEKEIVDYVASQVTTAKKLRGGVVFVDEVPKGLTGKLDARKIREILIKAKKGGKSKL
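Biochemical qHTS of compounds, final roughly 60 µM downward over six points, against 10 nM purified firefly luciferase using Km concentrations of substrates (10 uM D-luciferin, 10 uM ATP) in Tris acetate pH 7.5 buffer; luminescence output.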
SMN2 splice enh: enhancers of SMN2 splice variant expression; 2.8% of 210,000 active; HEK293 SMN2-luciferase splicing reporter, luminescence, 30-36 h; Potency, µM (doses to about 46.1 µM), for inactives: at the top dose activity change, positive = activation, hits mostly activators; further: % of control where 0% means no effect; nearly all actives have a fitted effect of over 55% in size
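qHTS luciferase splicing reporter: luminescence rises when SMN2 exon 7 is included in transfected HEK293 cells. Compound exposure lasted 30-36 h at 37C, with 4.5 mM final sodium butyrate as control, followed by a ONE-Glo read.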
ELG1 genotox: inducers of genotoxicity in HEK293T ELG1-luciferase cells; HEK293T ELG1-luciferase reporter, luminescence, 16 h; Potency, µM (titrated, usually from 46 µM), for inactives: top-dose activity change, positive = activation, actives largely listed as activators; 1.3% of 330,000 active; further: % of control where 0% means no effect; nearly all actives have a fitted effect of over 60% in size
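Quantitative HTS format in 1536-well plates. HEK293T ELG1-luciferase reporter cells receive test compound and are incubated 16 hr at 37 °C, 5% CO2; ONE-Glo added, 30 min room temperature, then luminescence read.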
p53 reactivation: re-activators of mutant p53. AID 504706. 0.063% of 320,000 active. H1299 p53-A138V BP100-luciferase reporter, luminescence, 24 h. Potency, µM (top dose mostly 92.2 µM), without a hit: at the highest dose activity change, positive = activation, most hits filed as activators; further: % of control where 0% means no effect; nearly all actives have a fitted effect of over 45% in size
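H1299 (p53-null), stable ts p53-A138V + BP100-Luc; 1000 cells/well, Opti-MEM/10% FBS; cpd 4 pt, 1:5; 24 h, 37 deg C, 5% CO2; detection reagent 10 min RT; luminescence.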
Active calls of the source: *; ? = inconclusive; / = not tested or not shown; [ ] = another dose, or the depositor's remark. Rows were chosen to be rich in hits. Some 7.3% of all compounds tested hit in one or more screens of this group. The call rests on the fitted dose curve; in most records, active means well fitted curve in the direction sought with a large enough effect; inconclusive means small, poorly fitted or top-dose-only effect, or another doubt; inactive means no such curve, though single readings can be large; an effect the other way counts as inactive or inconclusive. Potency means the concentration at half of the fitted maximal effect.

SMILES	NPC1 prom act	Rab9 prom act	FLuc counter	SMN2 splice enh	ELG1 genotox	p53 reactivation
NC(=S)N/N=C1\CC(c2ccc3c(c2)OCCCO3)Oc2ccc(F)cc21 (stereo unspecified)	-1%	1%	15µM*	/	-7%	-7%
O=C(NCCc1ccccc1)Nc1ccc(Cl)cc1	2.5µM*	3.2µM*	6.7µM*	11µM*	?	?
CCOc1ccc(-c2nnc(NC(=O)Cc3ccc(OC)cc3)o2)cc1	10%	8%	?	/	5%	3%
O=C(O)c1cccc(NC(=O)c2ccccc2NC(=O)c2cccc([N+](=O)[O-])c2)c1	0%	2%	?	/	-1%	-3%
CC(=O)Oc1ccc(-c2ccc(C(=O)NCCc3ccc(S(N)(=O)=O)cc3)cc2)cc1	-5%	-1%	1%	/	14%	8%
CC1=C(C#N)C(=O)NC(=O)/C1=C\c1ccc(-c2ccc(C)cc2[N+](=O)[O-])o1	4%	1%	27µM*	-4%	1%	1%
CNS(=O)(=O)c1ccc(NC(=O)c2ccccn2)cc1	?	2.8µM*	15µM*	20µM*	?	?
O=C(Nc1cccc([N+](=O)[O-])c1)Nc1ccc2c(c1)OCCO2	?	1.8µM*	2.7µM*	11µM*	?	2%
CCCCOC(=O)c1sc2nc(C)cc(C)c2c1N	3.5µM*	2.8µM*	11µM*	/	?	-1%
Cc1ccc(NC(=O)c2cc3c(s2)CCC3)cc1S(=O)(=O)N1CCOCC1	4%	-4%	13µM*	-36%	-15%	-2%
COc1ccc2[nH]c3c(c2c1)CCn1c-3nc2ccccc2c1=O	0.2µM*	0.25µM*	0.48µM*	1.6µM*	?	?
Cc1cc2c(cc3c(SCc4ccccc4Cl)nnc(C)n32)o1	/	/	13µM*	/	/	/
O=C(NC1CCCC1)c1n[nH]c2ccccc12	3.2µM*	2.8µM*	24µM*	/	?	18%
Nc1ccc(-c2nc3ccc(C(=O)O)cc3s2)cc1	-39%	-43%	0.21µM*	/	?	-25%
CCCCc1c(C)nc2c(OC)cccc2c1SCC(=O)O	-1%	2%	0%	/	0%	0%
O=C(CCc1nnc2n(Cc3ccccc3Cl)c(=O)c3ccccc3n12)Nc1ccc(F)cc1	/	/	-1%	2%	/	/
Cc1nc(NC(=O)CCl)sc1C(=O)N(C)C	-8%	-13%	0%	/	-8%	-12%
CCCCNC(=S)N/N=C/c1sccc1C	10%	0%	-13%	25%	3%	1%
O=C(NCc1ccco1)c1c2c(nc3ccccc13)CCC2	-4%	-5%	-18%	-12%	1%	0%
COc1ccc(Cl)cc1NC(=O)c1cccnc1	2%	-14%	-2%	-23%	1%	-6%
Cc1ccc(NC(=O)c2cc(-c3ccco3)on2)cc1C	14%	7%	2.7µM*	-9%	?	?
Cc1nc2cc(NC(=O)c3ccc([N+](=O)[O-])s3)ccc2s1	19%	?	3.8µM*	/	?	-36%
CCc1c2c(nc3cccc(OC)c13)OC(CC)C2 (stereo unspecified)	/	/	/	2%	/	/
COc1ccc2oc(C)c(C(=O)c3ccc(C)cc3)c2c1	10%	4%	17µM*	/	0%	8%
Cc1ccc(-c2ccnc3c(Cl)c(C)nn23)cc1	-3%	-2%[1.84 µM]	?	/	-2%	5%
CO[C@@H]1/C=C\O[C@]2(C)Oc3c(C)c(O)c4c(O)c(cc(O)c4c3C2=O)NC(=O)/C(C)=C\C=C/[C@H](C)[C@@H](O)[C@H](C)[C@H](O)C(C)[C@H](OC(C)=O)[C@@H]1C (stereo partly specified)	/	/	/	4%[9.22 µM]	/	/
C=CCN(C(=O)c1oc2c(Cl)cc(C)cc2c1C)C1CCS(=O)(=O)C1 (stereo unspecified)	3.5µM*	3.5µM*	11µM*	/	?	12%
